Among the data in PubChem BioAssay (Tox21) are Potency values, retold here.

Inconclusive results are not listed. The source made the active and inactive calls. Unless noted, calls come from the whole dose curve; as a rule, active = well fitted curve in the direction sought with a large enough effect in the repeat runs; inconclusive = weak or mixed curves; inactive = no such curve, though single readings can be large; an effect the other way counts as inactive or inconclusive.

The nature of assay [1]: qHTS assay for small molecules that induce genotoxicity in human embryonic kidney cells expressing luciferase-tagged ATAD5 (AID 651632). Note: nearly all actives have a fitted effect of over 15% in size. In a few lines:
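Test compounds were delivered by pin tool onto HEK293T reporter cells (2,000/well) expressing ATAD5 fused to luciferase. After 16 hr at 37C, 5% CO2, Amplite was added for 30 min at room temperature and luminescence was measured.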
Background: In qHTS, concentration-response curves come from the screen itself.

The nature of assay [2]: qHTS assay for small molecule agonists of the p53 signaling pathway - cell viability (AID 651633; calls by dose curve; note: nearly all actives have a fitted effect of over 30% in size; note: potency is the fitted concentration of half-maximal effect). In a few lines:
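Viability counter-read: CellTiter-Glo luminescence (30 min, room temperature) in the same p53RE-bla plates. These plates had been exposed to compounds for 16 h at 37 C.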

The nature of assay [3]: qHTS assay for small molecules that induce genotoxicity in human embryonic kidney cells expressing luciferase-tagged ATAD5 - cell viability (AID 651634; calls by dose curve; note: nearly all actives have a fitted effect of over 25% in size; note: potency is the fitted concentration of half-maximal effect). In a few lines: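 Quantitative high-throughput format. HEK293T cells expressing ATAD5 fused to luciferase were plated at 2,000 cells/well and treated 15.5 hr with compound versus DMSO. Viability was determined by fluorescent live-cell protease substrate, 30 min at 37C.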

The nature of assay [4]: qHTS assay for small molecule disruptors of the mitochondrial membrane potential - cell viability (AID 720634; calls by dose curve;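 note: human HepG2 liver cancer cells; series mostly up to about 83 µM; nearly all actives have a fitted effect of over 20% in size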). In a few lines:
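Same-well counter-screen: following the MMP dye addition, CellTiter-Glo was added to 1 hr compound-treated HepG2 cells and luminescence read after 30 min at room temperature.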

A short description of assay [5]: qHTS assay for small molecule disruptors of the mitochondrial membrane potential (AID 720635). Note: potency is the fitted concentration of half-maximal effect. In a few lines: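 Mitochondrial membrane potential tracked with Mito-MPS dye, red aggregates (ex 540/em 590 nm) against green monomers (ex 490/em 535 nm). Compound treatment 1 hr at 37C, dye 30 min in HepG2.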
The nature of assay [6]: qHTS assay to test for compound auto fluorescence at 590 nm (red) in HepG2 cells (AID 720674). In a few lines: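 We screened compounds on adherent HepG2 cells, incubating them for an hour at 37 C in 5% CO2 before reading emission at 590 nm under 540 nm excitation; values reflect equivalence to Rose Bengal sodium fluorescence.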
Assay [7] in a line: qHTS assay to test for compound auto fluorescence at 535 nm (green) in HepG2 cells (AID 720675).
The nature of assay [8]: qHTS assay to test for compound auto fluorescence at 460 nm (blue) in HEK293 cells (AID 720678). In a few lines: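 Measured: blue fluorescence (Ex 405/Em 460 nm) of compound-treated HEK293 cells, incubated overnight at 37C with 5% CO2 and scaled to triamterene equivalents.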
The nature of assay [9]: qHTS assay to test for compound auto fluorescence at 590 nm (red) in HEK293 cells (AID 720679). In a few lines: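 Using HEK293 cells at 2,000 per well, the screen added 23 nL of each compound after cell attachment and incubated overnight (37C, 5% CO2). The plate reader then captured red-label fluorescence, Ex/Em 540/590nm.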

As to `O=C(O)COc1ccc(CCNS(=O)(=O)c2ccccc2)s1`, the Potency entry in assay [1], in assay [2], in assay [3], in assay [4], in [5] and in [6] was “inactive” each time. The Potency entry in assay [7], in assay [8] and in assay [9] was “inactive” in each case.
Consider `CC1(C)N=C(N)N=C(N)N1c1ccc(Cl)cc1`, for which the Potency entry in assay [1], in [3], in assay [4], in assay [5], in assay [6] and in assay [7] was “inactive” in each case. For the same compound, the Potency result in [8] and in [9] was “inactive” each time. In addition, the Potency in assay [2] is 5.96 µM (active).
Turning to `CC(O)[C@@H]1NC(=O)[C@H](Cc2ccccc2)NC(=O)[C@H](C(C)O)NC(=O)[C@H](CCCCN)NC(=O)[C@H](Cc2c[nH]c3ccccc23)NC(=O)[C@H](Cc2ccccc2)NC(=O)[C@H](Cc2ccccc2)NC(=O)[C@H](CC(N)=O)NC(=O)[C@H](CCCCN)NC(=O)[C@@H](NC(=O)CNC(=O)[C@H](C)N)CSSC[C@@H](C(=O)O)NC(=O)[C@H](CO)NC1=O` (stereo partly specified), the Potency entry in assay [1], in assay [2], in assay [3], in assay [4], in assay [5] and in assay [6] was “inactive” each time. In addition, the Potency entry in assay [7], in assay [8] and in [9] was “inactive” in each case.
In the case of `CC(/C=C/C=C(\C)C(=O)O[C@@H]1O[C@H](CO[C@@H]2O[C@H](CO)[C@@H](O)[C@H](O)[C@H]2O)[C@@H](O)[C@H](O)[C@H]1O)=C\C=C\C=C(C)\C=C\C=C(/C)C(=O)O[C@@H]1O[C@H](CO[C@@H]2O[C@H](CO)[C@@H](O)[C@H](O)[C@H]2O)[C@@H](O)[C@H](O)[C@H]1O`, the Potency entry in [1], in assay [2], in assay [3], in assay [4], in assay [5] and in [6] was “inactive” each time. Besides, the Potency entry in [7], in assay [8] and in [9] was “inactive” throughout.
As to `NC(N)=NCC1COc2ccccc2O1` (stereo unspecified), the Potency entry in [1], in [2], in assay [3], in assay [4], in [5] and in assay [6] was “inactive” in each case. For the same compound, the Potency result in assay [7], in [8] and in assay [9] was “inactive” in each case.
On to `CCOC(=O)[C@@H](N)CS`, for which the Potency entry in [1], in [2], in assay [3], in [4], in assay [5] and in assay [6] was “inactive” each time. The Potency entry in [7], in assay [8] and in assay [9] was “inactive” throughout.
For `CO/N=C(\C(=O)N[C@@H]1C(=O)N2C(C(=O)O)=CCS[C@H]12)c1csc(N)n1`, the Potency result in [1], in assay [2], in assay [3], in assay [4], in assay [5] and in [6] was “inactive” in each case. For the same compound, the Potency entry in [7], in assay [8] and in assay [9] was “inactive” in each case.
In the case of `C=C1CC[C@@H]2[C@](C)(CO)[C@H](O)CC[C@@]2(C)[C@@H]1C/C=C1/C(=O)OC[C@H]1O`, the Potency result in assay [1], in assay [2], in [3], in [4], in [5] and in assay [6] was “inactive” in each case. The Potency result in assay [7], in assay [8] and in [9] was “inactive” in each case.
For the compound `Nc1ncnc2c1ncn2CCOCP(=O)(O)O`, the Potency entry in [1], in [2], in [3], in [4], in assay [5] and in [6] was “inactive” throughout. Also, the Potency result in assay [7], in [8] and in assay [9] was “inactive” in each case.
For the compound `CC1=C(/C=C/C(C)=C/C=C/C(C)=C/C(=O)Oc2c(C)c(C)c3c(c2C)CC[C@@](C)(CCC[C@H](C)CCC[C@H](C)CCCC(C)C)O3)C(C)(C)CCC1`, the Potency result in [1], in assay [2], in assay [3], in [4], in assay [5] and in [6] was “inactive” in each case. Further, the Potency result in assay [7], in assay [8] and in [9] was “inactive” each time.
Regarding `CCCCc1cc2c(=O)c(C(=O)OC)c[nH]c2cc1OCc1ccccc1`, the Potency result in assay [1], in assay [2], in assay [3], in assay [4], in [5] and in assay [6] was “inactive” throughout. The Potency result in assay [7], in [8] and in assay [9] was “inactive” in each case.
`C[C@H](CSC(=O)c1ccccc1)C(=O)N1C[C@@H](Sc2ccccc2)C[C@H]1C(=O)O`: the Potency result in assay [1], in assay [2], in assay [3], in [4], in assay [5] and in assay [6] was “inactive” in each case. The Potency entry in [7], in assay [8] and in [9] was “inactive” in each case.
With `O=C(O)CCC/C=C\C[C@@H]1[C@@H](/C=C/[C@@H](O)COc2cccc(C(F)(F)F)c2)[C@H](O)C[C@@H]1O`, the Potency result in assay [1], in assay [2], in assay [3], in [4], in assay [5] and in assay [6] was “inactive” each time. Also, the Potency entry in assay [7], in assay [8] and in assay [9] was “inactive” in each case.
In the case of `CC(=O)N[C@@H]([C@@H](O)[C@H](O)[C@H](O)CO)[C@@H](O)CC(=O)C(=O)O`, the Potency entry in assay [1], in [2], in assay [3], in assay [4], in assay [5] and in assay [6] was “inactive” in each case. Moreover, the Potency result in assay [7], in assay [8] and in [9] was “inactive” each time.
As to `CS(=O)(=O)OCC(O)C(O)COS(C)(=O)=O` (stereo unspecified), the Potency result in [1], in [2], in assay [3], in assay [4], in [5] and in [6] was “inactive” each time. In addition, the Potency result in [7], in assay [8] and in assay [9] was “inactive” throughout.
Take `N[C@H](CC(=O)O)C(=O)O`: the Potency entry in [1], in [2], in assay [3], in [4], in [5] and in assay [6] was “inactive” in each case. Moreover, the Potency result in [7], in assay [8] and in [9] was “inactive” in each case.
Turning to `CC(=O)Nc1ccc(OC(=O)c2ccccc2O)cc1`, the Potency result in assay [1], in assay [2], in assay [3], in assay [4], in assay [6] and in [7] was “inactive” in each case. Moreover, the Potency entry in assay [8] and in [9] was “inactive” each time. Also, in [5], the Potency was 26.6 µM (active).
With `O=C(O)CO.[NH2-].[NH2-].[Pt+2]`, the Potency result in assay [1], in assay [2], in assay [3], in [4], in assay [5] and in assay [6] was “inactive” each time. Besides, the Potency entry in assay [7], in assay [8] and in assay [9] was “inactive” in each case.
Regarding `CC[C@H](C)[C@H]1O[C@]2(CC[C@@H]1C)C[C@@H]1C[C@@H](C/C=C(\C)[C@@H](O[C@H]3C[C@H](OC)[C@@H](O[C@H]4C[C@H](OC)[C@@H](O)[C@H](C)O4)[C@H](C)O3)[C@@H](C)/C=C/C=C3\CO[C@@H]4[C@H](O)C(C)=C[C@@H](C(=O)O1)[C@]34O)O2`, the Potency entry in assay [1], in assay [4], in assay [6], in [7], in [8] and in assay [9] was “inactive” each time. Besides, the Potency is 4.22 µM (active) in assay [2], 2.98 µM (active) in assay [3] and 7.5 µM (active) in [5].
